From PubChem BioAssay
TNAP act mid DEA – human TNAP enzyme activators, primary screen, biochemical, luminescent, intermediate phosphate acceptor level; activation factor at 20 µM; Alkaline phosphatase, tissue-nonspecific isozyme (Homo sapiens), P05186; purified TNAP, CDP-star luminescence, 100 mM DEA, 30 min; active compounds read high; scale: 0 levamisole-inhibited, 1 vehicle-only enzyme; AID 813, 2007; 64,000 tested, under 10 active;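 active means activation factor of at least 2 at 20 µM, relative to controls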
HER2 expr 66K – inhibitors of Her2 protein expression, primary screen, SKBR-3 cells, AlphaScreen, 66K library; SKBR-3 HER2 protein level, 18-24 h; active compounds read low; actives 0.69% (n = 65,000); Receptor tyrosine-protein kinase erbB-2 (Homo sapiens), P04626; AID 645, 2007; HER2 level % of control, % at 10 µM;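 active means HER2 level under 5% of the carrier-only control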;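 further: 100% = DMSO carrier and 0% = 500 nM PU-H71 HSP90 inhibitor; lower value means stronger loss of Her2 protein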
E coli RNAP – E. coli RNAP inhibitors, biochemical | DNA-directed RNA polymerase subunit beta (Escherichia coli (strain K12)), P0A8V2 | inhibition, %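 (tested at 10 µM)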 | E. coli RNA polymerase, fluorescence transcription assay | actives 0.2% (n = 62,000); in the data active means inhibition above about 20%;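 further: 0% = enzyme without compound and 100% = no enzyme blank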
SK-BR-3 tox 24h – SK-BR-3 proliferation inhibitors, primary screen, cell-based, human, 24 h. AID 847, 2007. viability, % at 10 µM. actives 0.47% (n = 41,000). SK-BR-3 viability, CellTiter-Glo ATP luminescence; active compounds read low;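 active means viability at or below the median of all test compounds minus 3 SD, in both replicates if run twice, cut at about 45% in these data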;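 further: 100% = median untreated cell wells and 0% = median positive control drug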
BAP1 inh – inhibitors of BAP1 deubiquitinase, primary screen, biochemical, Ub-AMC fluorescence, kinetic; calls only at 20 µM; recombinant BAP1, Ub-AMC hydrolysis fluorescence kinetic; active compounds read low; Ubiquitin carboxyl-terminal hydrolase BAP1 (Homo sapiens), Q92560; actives 0.48% (n = 72,000);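 active means activity remaining at or below 50% of control, provided the compound also passes the data quality filters; inactive means the rest, including low values that fail the filters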;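 further: 100% = DMSO wells rate and 0% = substrate alone blank rate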
Target sequence (Q92560 whole entry, looked up): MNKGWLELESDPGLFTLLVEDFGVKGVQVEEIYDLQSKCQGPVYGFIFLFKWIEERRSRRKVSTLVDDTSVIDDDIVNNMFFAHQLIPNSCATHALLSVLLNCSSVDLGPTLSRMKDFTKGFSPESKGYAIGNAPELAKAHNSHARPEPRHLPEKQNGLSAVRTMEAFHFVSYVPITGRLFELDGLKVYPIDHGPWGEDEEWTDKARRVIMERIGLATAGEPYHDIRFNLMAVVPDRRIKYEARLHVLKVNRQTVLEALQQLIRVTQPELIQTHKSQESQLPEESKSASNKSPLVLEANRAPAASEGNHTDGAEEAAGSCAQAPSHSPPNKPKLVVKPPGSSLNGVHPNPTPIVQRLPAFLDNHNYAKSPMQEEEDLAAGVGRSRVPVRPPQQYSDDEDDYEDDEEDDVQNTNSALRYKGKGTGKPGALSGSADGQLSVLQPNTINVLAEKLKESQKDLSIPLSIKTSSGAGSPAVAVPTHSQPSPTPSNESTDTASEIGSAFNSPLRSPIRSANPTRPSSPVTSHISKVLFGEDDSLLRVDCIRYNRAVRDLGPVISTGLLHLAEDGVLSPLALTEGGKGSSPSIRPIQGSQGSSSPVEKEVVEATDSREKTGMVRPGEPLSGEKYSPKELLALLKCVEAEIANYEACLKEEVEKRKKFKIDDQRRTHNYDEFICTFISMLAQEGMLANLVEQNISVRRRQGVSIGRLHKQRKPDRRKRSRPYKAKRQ
BAP1 inh confirm – BAP1 deubiquitinase inhibitors, hit retest, confirmation, orthogonal assay, biochemical, Ub-ethyl ester substrate, HPLC readout. shares compounds with BAP1 inh. purified BAP1, Ub-ethyl ester hydrolysis; active compounds read low. % of control activity, % at 20 µM. actives 8% (n = 310);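 active means percent of control activity at or below 60%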
Starred values were filed as active, the others as inactive; i = inactive; nt = no result given; + = active, no number. An excerpt weighted towards active compounds, which were near 1.4% of everything screened.

SMILES	TNAP act mid DEA	HER2 expr 66K	E coli RNAP	SK-BR-3 tox 24h	BAP1 inh	BAP1 inh confirm
CCn1c(SCC(=O)Nc2ccc3c(c2)OCCO3)nnc1-c1ccco1	1	105	4	nt	i	nt
Cc1ccccc1N1CCN(c2ncnc3c2cnn3Cc2ccc(Cl)cc2)CC1	1	63	-9	74	+	140
NC1=CC(=O)c2cccc3cccc1c23	0.9	82	9	149	+	139
CC(C)c1nc(SCC(=O)Nc2ccc3c(c2)OCCO3)c2c(=O)n(C)c(=O)n(C)c2n1	0.9	68	8	nt	i	nt
CC1(C)CC(=O)c2cc(C(=O)NC3CCSC3=O)c(=O)n(-c3ccccc3)c2C1 (configuration not stated)	0.9	94	-1	85	+	74
CCOc1ccc2nc(NC(=O)CN3CCC(n4nnc5cc(F)ccc54)CC3)sc2c1	1	66	-7	101	+	98
COc1ccc2c(=O)c3c(=O)n(Cc4ccco4)c(-c4ccccc4)nc3oc2c1	0.9	59	nt	80	i	nt
CCOC(=O)N1CCN(C(=O)c2cccn3c(=O)c4sccc4nc23)CC1	0.9	67	-16	96	+	100
COc1ccc(OC)c(CN2CCN(Cc3ccccc3Br)CC2)c1	nt	nt	nt	nt	i	nt
COc1cccc(C2C(C#N)=C(N)OC3=C2C(=O)CC(c2ccco2)C3)c1OCc1ccc(F)cc1 (configuration not stated)	0.9	78	0	73	+	100
CC1Cc2ccccc2N1C(=O)c1cc2c(=O)n3ccccc3nc2n1C (configuration not stated)	0.9	75	1	87	+	116
O=C(Nc1nnc(-c2ccc(Br)cc2)s1)c1ccco1	nt	nt	nt	nt	i	nt
O=C(NCc1ccccn1)Nc1ccc2c(c1)OCO2	0.9	112	9	99	+	111
